Assay results as given in PubChem BioAssay (NCI).
The panel holds about 83,000 compounds, 20% with a hit somewhere; the sample as a whole holds those more often.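 Interpretation: 100, growth as untreated; towards 0, rising growth inhibition; 0, no net growth; 0 to -100, cell death. Compounds scoring below 10 were considered active.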 Values without a mark were called inactive. Active and inactive are the calls of the source.

Experiments:
Assay in all cases: NCI-60 one-dose screen, 48 h (100 = growth as untreated, 0 = no growth, -100 = all killed)
Conditions in all cases: 10 µM
[1] = system: HCT-15 colon
[2] = system: HT29 colon
[3] = system: SNB-75 CNS
[4] = system: PC-3 prostate
[5] = system: SK-MEL-5 melanoma
[6] = system: UACC-62 melanoma
[7] = system: SK-MEL-28 melanoma
[8] = system: SN12C renal
[9] = system: UO-31 renal
[10] = system: TK-10 renal
[11] = system: ACHN renal
[12] = system: CAKI-1 renal
[13] = system: A498 renal
[14] = system: MOLT-4 leukemia
[15] = system: U251 CNS
[16] = system: LOX IMVI melanoma
[17] = system: SK-MEL-2 melanoma
[18] = system: CCRF-CEM leukemia
[19] = system: SNB-19 CNS
[20] = system: EKVX NSCLC

| SMILES | growth [1] | growth [2] | growth [3] | growth [4] | growth [5] | growth [6] | growth [7] | growth [8] | growth [9] | growth [10] | growth [11] | growth [12] | growth [13] | growth [14] | growth [15] | growth [16] | growth [17] | growth [18] | growth [19] [%] | growth [20] |
| --- | --- | --- | --- | --- | --- | --- | --- | --- | --- | --- | --- | --- | --- | --- | --- | --- | --- | --- | --- | --- |
| CC(C)(C)c1ccc(S(=O)(=O)N[C@H]2CC[C@H]3[C@@H]4CCc5cc(O)c([N+](=O)[O-])cc5[C@H]4CC[C@]23C)cc1 | 87.9% | 70% | 5.54% (active) | 47.4% | 83.5% | 84.2% | 77% | 71.8% | 35.2% | 90.6% | 30% | 46.3% | 75.8% | 78.5% |  |  |  |  |  |  |
| CCN(CC)CCCC(C)N=C(C1=C(C(=NC(C)CCCN(CC)CC)c2cccc(OC)c2)C(=O)NC1=O)c1cccc(OC)c1 (configuration not stated) | -30.7% (active) | -10.5% (active) | -28.5% (active) | 3.15% (active) | -93.8% (active) | -75.4% (active) | -69.1% (active) |  | -97.2% (active) | -31.1% (active) | -64% (active) | -57.9% (active) | 18.7% | -15.7% (active) | -51.3% (active) | -73.9% (active) | -53.7% (active) | -21.4% (active) |  |  |
| Nc1nc(N)c(N)c(Nc2ccc(CCO)cc2)n1 | 115% | 104% |  | 96.8% | 99.4% | 97.5% | 113% | 100% |  | 102% | 106% | 100% | 92.8% |  | 96.6% | 97.2% | 118% |  | 124 | 91.9% |
| COc1cc(/C=C2\CCCC3C2=Nc2ccccc2NC3c2cc(OC)c(OC)c(OC)c2)cc(OC)c1OC (configuration not stated) | 6.11% (active) |  | 54.5% | 38.2% | -52% (active) | -32.6% (active) | 29.4% | -4.27% (active) | 5.57% (active) |  | -23% (active) | 6.51% (active) | -22.4% (active) | 0.606% (active) | -11.4% (active) | -62% (active) | 17.9% | 4.32% (active) | 64.4 | 59.8% |
| CCN(CC)CCCOc1cccc2c1C(=O)c1cccc(OCCCN(CC)CC)c1C2=O | 34.5% | 11% | 52.6% | 33.2% | 46.6% |  | 61.2% | 31.2% | 16% | 38.8% | 22.7% |  | 46.4% | 4.98% (active) |  | 16.9% | 42.1% | 25% | 34.1 | 54.5% |
| NC(N)=N/N=C(\N=Nc1ccccc1)c1ccc(Cl)cc1 | 22.1% |  | 60.6% | 25.1% | 65.1% | -29.6% (active) | 75.3% | 76.3% | 4.05% (active) | 65.8% | 25.1% | 1.66% (active) | 14.7% | 2.47% (active) |  | -7.27% (active) | 52.5% |  | 81.9 | 49.2% |
| C[n+]1c2ccccc2nc2ccccc21 | 21.3% |  | 22.8% | 7.71% (active) | 3.8% (active) | -34.3% (active) | -2.36% (active) | -27.8% (active) | 42.4% |  | 13.6% | 15.3% | 60% | 24.9% |  | -36.5% (active) | -24.2% (active) | -0.566% (active) |  | 54.9% |
| Cc1ccc(Cl)cc1NC(=O)CCl | 67.2% |  | 85.6% | 81.2% | 58.1% | 66.3% | 98.5% | 84% |  | 96% | 104% |  | 105% | 32% | 67.5% | 42.2% | 86.9% | 28.4% | 82.2 | 119% |
| Cc1ccc(C(C)C)c(O)c1NC(=O)OC(C)C | 92.2% |  | 77.5% | 85.5% | 97.6% | 92% | 101% |  |  | 116% |  | 121% | 91.5% | 122% | 105% | 99.4% | 96.6% | 104% | 99.4 | 92.3% |
| CC(=O)[C@@]12O[C@](C)(c3ccccc3)O[C@@H]1CC1C3CCC4=CC(=O)CC[C@]4(C)C3CC[C@@]12C (some centres not stated) | 71% |  | 79.5% | 31.1% | 55.1% | 63% | 99% | 84% |  | 88.2% | 69.3% | 47.5% | 68.2% | 23.7% |  | 72.3% |  | 73.1% | 85.3 | 63.5% |
| O=c1c(Br)ccc(Br)cc1Br | -32.8% (active) |  |  | -24.7% (active) | 32.4% | -5.1% (active) | -53.4% (active) | 4.44% (active) |  | -44.5% (active) | -79.1% (active) | -81.3% (active) | 93% | -36.8% (active) |  | -76.9% (active) | -73.3% (active) | -41.4% (active) | 86.6 | 99.1% |
| N#Cc1cnn(C(=O)c2nn(-c3ccc(Cl)cc3)cc2O)c1N | 18.1% |  | 32.4% |  | 14.8% | 5.76% (active) |  | 26.5% | -3.61% (active) |  | 11.4% | -34.4% (active) | 48.6% | -14.4% (active) | 22% | 8.92% (active) | 1.93% (active) | -10.1% (active) | 32.5 | 1.5% (active) |
| O=C(N/N=C/c1ccc(Cl)cc1)c1ccc(Cc2n[nH]c(=O)c3cccnc23)cc1 | 97.1% |  | 84.5% | 95.4% | 100% | 94.2% | 104% | 100% | 74.3% | 107% | 102% | 94.8% | 131% | 98.6% | 103% | 100% |  | 107% | 89 | 105% |
| COc1cc(/C=C/c2cc(/C=C/c3ccc(O)c(OC)c3)nc(N)n2)ccc1O | 29.5% |  | 5.5% (active) | 13% | -18.4% (active) | -57.7% (active) | 9.55% (active) | 22.1% | 3.16% (active) | 21.4% | 13.5% | 19.2% | -56.9% (active) |  | 2.97% (active) | -16.1% (active) |  |  | 23.2 | 22.2% |
| Clc1ccc(Cc2ccncc2)cc1 | 104% |  | 89.8% | 103% | 104% | 95.3% | 112% | 95.4% |  | 130% |  | 130% | 104% | 114% | 113% | 97.9% | 121% | 104% | 98.9 | 101% |
| COc1cc(N)c2ncccc2c1SC | 112% |  | 91% | 101% | 107% | 110% | 106% | 105% |  |  | 104% | 99.2% | 71.8% | 101% | 102% | 93.1% |  | 98.5% | 99 | 86% |
| CN1CCN(C2=Nc3ccccc3Oc3ccc(Cl)cc32)CC1 | 103% |  | 59.5% | 83.8% | 96.7% | 98.7% | 110% | 100% | 77.1% | 89.7% | 93.6% | 81.5% | 81.3% | 80.3% | 102% | 103% |  | 99.6% | 104 | 107% |
| Cc1cc(SCc2ccccc2)nc(N)n1 | 104% |  |  | 111% | 117% | 87.5% | 106% | 92.5% | 98.1% | 107% |  | 112% | 89.4% | 98.5% | 118% | 103% | 119% |  | 92.1 | 96.7% |
